The panel holds about 83,000 compounds, 20% with a hit somewhere; the sample as a whole holds those more often.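 48-hour exposure, single concentration, 96-well plates; percent growth endpoint where 0 means no net growth. Active: below 10.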 Activity calls are given as the source filed them.
Tests used:
Assay in all cases: NCI-60 one-dose screen, 48 h (100 = growth as untreated, 0 = no growth, -100 = all killed)
SR leukemia = details: 10 µM unless noted
RPMI-8226 leukemia = test system: RPMI-8226 leukemia
OVCAR-8 ovarian = test system: OVCAR-8 ovarian
OVCAR-5 ovarian = test system: OVCAR-5 ovarian
OVCAR-4 ovarian = test system: OVCAR-4 ovarian
SK-OV-3 ovarian = test system: SK-OV-3 ovarian
IGROV1 ovarian = test system: IGROV1 ovarian
OVCAR-3 ovarian = test system: OVCAR-3 ovarian
NCI/ADR-RES ovarian = test system: NCI/ADR-RES ovarian
HS 578T breast = test system: HS 578T breast

Measured: growth

COc1sc(/C=N/NC(=O)c2[nH]c3ccc(Br)cc3c2-c2ccccc2)cc1Br
inactive: OVCAR-8 ovarian; 10 µM unless noted 12% | OVCAR-4 ovarian; 10 µM unless noted 41.9% | SK-OV-3 ovarian; 10 µM unless noted 40.2% | IGROV1 ovarian; 10 µM unless noted 11.8%
active: SR leukemia 4.82% | RPMI-8226 leukemia; 10 µM unless noted 9.25% | OVCAR-5 ovarian; 10 µM unless noted 0.79% | OVCAR-3 ovarian; 10 µM unless noted -0.827% | NCI/ADR-RES ovarian; 10 µM unless noted -64.9%

c1n[nH]cc1-c1nc2ccc3cn[nH]c3c2c2c1CCCC2
inactive: SR leukemia 74.5% | RPMI-8226 leukemia; 10 µM unless noted 85.3% | OVCAR-8 ovarian; 10 µM unless noted 89.2% | OVCAR-5 ovarian; 10 µM unless noted 89.9% | OVCAR-4 ovarian; 10 µM unless noted 96.1% | SK-OV-3 ovarian; 10 µM unless noted 96.8% | IGROV1 ovarian; 10 µM unless noted 66.5% | OVCAR-3 ovarian; 10 µM unless noted 109% | NCI/ADR-RES ovarian; 10 µM unless noted 88.7%

Nc1cc(-c2c[nH]c3ccc(Cl)cc23)nc2cc(-c3c[nH]c4ccccc34)nn12
inactive: SR leukemia 10.2% | OVCAR-4 ovarian; 10 µM unless noted 19.8%
active: RPMI-8226 leukemia; 10 µM unless noted 0.472% | OVCAR-8 ovarian; 10 µM unless noted -4.93% | OVCAR-5 ovarian; 10 µM unless noted -50.4% | SK-OV-3 ovarian; 10 µM unless noted 5.29% | IGROV1 ovarian; 10 µM unless noted 2.75% | OVCAR-3 ovarian; 10 µM unless noted -52.7% | NCI/ADR-RES ovarian; 10 µM unless noted -3.2%

COc1cccc(C(N)=Nc2ccc(OCCCCCCCCn3cncn3)cc2)c1
inactive: SR leukemia 10.4% | RPMI-8226 leukemia; 10 µM unless noted 14.2% | OVCAR-5 ovarian; 10 µM unless noted 29.6% | OVCAR-4 ovarian; 10 µM unless noted 55.5% | SK-OV-3 ovarian; 10 µM unless noted 41.7% | IGROV1 ovarian; 10 µM unless noted 27.3% | HS 578T breast; 10 µM unless noted 37.2%

Clc1ccc(-c2nc3c4c(-c5ccccc5)c(-c5ccccc5)n(Cc5ccccc5)c4ncn3n2)cc1
active: SR leukemia 5.49% | RPMI-8226 leukemia; 10 µM unless noted -34.7% | SK-OV-3 ovarian; 10 µM unless noted -10.2%
inactive: OVCAR-8 ovarian; 10 µM unless noted 11.6% | OVCAR-5 ovarian; 10 µM unless noted 16.6% | OVCAR-4 ovarian; 10 µM unless noted 16.4% | IGROV1 ovarian; 10 µM unless noted 16.1% | OVCAR-3 ovarian; 10 µM unless noted 14.7% | NCI/ADR-RES ovarian; 10 µM unless noted 70.9%

Cc1cccc(NCC(=O)N2CCN(c3ncnc4c3cnn4-c3ccccc3)CC2)c1
inactive: SR leukemia 22.7% | RPMI-8226 leukemia; 10 µM unless noted 75.7% | OVCAR-8 ovarian; 10 µM unless noted 65.2% | OVCAR-5 ovarian; 10 µM unless noted 83.8% | OVCAR-4 ovarian; 10 µM unless noted 51.6% | SK-OV-3 ovarian; 10 µM unless noted 67.1% | IGROV1 ovarian; 10 µM unless noted 59.4% | OVCAR-3 ovarian; 10 µM unless noted 94% | NCI/ADR-RES ovarian; 10 µM unless noted 60.6%

COc1ccc(N=Nc2c(N)nn3c(-c4cc5ccccc5oc4=O)ccnc23)cc1
inactive: SR leukemia 21% | RPMI-8226 leukemia; 10 µM unless noted 72.8% | OVCAR-8 ovarian; 10 µM unless noted 38.8% | OVCAR-5 ovarian; 10 µM unless noted 68.5% | OVCAR-4 ovarian; 10 µM unless noted 70.8% | SK-OV-3 ovarian; 10 µM unless noted 57.8% | IGROV1 ovarian; 10 µM unless noted 29.4% | OVCAR-3 ovarian; 10 µM unless noted 74.3% | NCI/ADR-RES ovarian; 10 µM unless noted 22.1%

N#Cc1c(-c2ccc(F)cc2)nc(SCc2ccccc2)nc1N1CCNCC1
active: SR leukemia -10.3% | RPMI-8226 leukemia; 10 µM unless noted -58% | OVCAR-8 ovarian; 10 µM unless noted -77.5% | OVCAR-5 ovarian; 10 µM unless noted -96.3% | OVCAR-4 ovarian; 10 µM unless noted -75% | SK-OV-3 ovarian; 10 µM unless noted -67.9% | IGROV1 ovarian; 10 µM unless noted -95.6% | OVCAR-3 ovarian; 10 µM unless noted -61.3% | NCI/ADR-RES ovarian; 10 µM unless noted -51.1%

CC/C(=C(/c1ccc(O)cc1)c1ccc(OCCN(C)C(=O)CCOCCNC(=O)Cc2ccc3c(c2)CN([C@@H]2CCC(=O)NC2=O)C3=O)cc1)c1ccccc1
inactive: RPMI-8226 leukemia; 1 µM 88% | RPMI-8226 leukemia; 10 µM 78.3% | OVCAR-8 ovarian; 1 µM 87.8% | OVCAR-8 ovarian; 10 µM 34.7% | OVCAR-5 ovarian; 1 µM 97.5% | OVCAR-5 ovarian; 10 µM 86.7% | OVCAR-4 ovarian; 1 µM 102% | OVCAR-4 ovarian; 10 µM 75.7% | SK-OV-3 ovarian; 1 µM 88.7% | SK-OV-3 ovarian; 10 µM 79.6% | IGROV1 ovarian; 1 µM 57.5% | IGROV1 ovarian; 10 µM 30.4% | OVCAR-3 ovarian; 1 µM 102% | OVCAR-3 ovarian; 10 µM 68.4% | HS 578T breast; 1 µM 61.4% | HS 578T breast; 10 µM 30.4% | NCI/ADR-RES ovarian; 1 µM 109% | NCI/ADR-RES ovarian; 10 µM 99.6%

CC/C(=C(\c1ccc(O)cc1)c1ccc(OCCN(C)C(=O)COCCNC(=O)Cc2ccc3c(c2)CN([C@@H]2CCC(=O)NC2=O)C3=O)cc1)c1ccccc1
active: IGROV1 ovarian; 10 µM 9.45%
inactive: RPMI-8226 leukemia; 1 µM 83.7% | RPMI-8226 leukemia; 10 µM 51.8% | OVCAR-8 ovarian; 1 µM 67.7% | OVCAR-8 ovarian; 10 µM 15.1% | OVCAR-5 ovarian; 1 µM 94.7% | OVCAR-5 ovarian; 10 µM 65.5% | OVCAR-4 ovarian; 1 µM 91.3% | OVCAR-4 ovarian; 10 µM 38.7% | SK-OV-3 ovarian; 1 µM 81% | SK-OV-3 ovarian; 10 µM 57.8% | IGROV1 ovarian; 1 µM 38.5% | OVCAR-3 ovarian; 1 µM 85.9% | OVCAR-3 ovarian; 10 µM 54.8% | NCI/ADR-RES ovarian; 1 µM 105% | NCI/ADR-RES ovarian; 10 µM 98.7%

COc1cc(/C=C/C(=O)c2cnn(-c3cc(=O)[nH]c4ccc(Br)cc34)c2C)cc(OC)c1OC
inactive: OVCAR-4 ovarian; 10 µM unless noted 25.6% | SK-OV-3 ovarian; 10 µM unless noted 19.5%
active: SR leukemia -15.2% | RPMI-8226 leukemia; 10 µM unless noted -23.7% | OVCAR-8 ovarian; 10 µM unless noted 7.35% | OVCAR-5 ovarian; 10 µM unless noted -68% | IGROV1 ovarian; 10 µM unless noted -59.8% | OVCAR-3 ovarian; 10 µM unless noted -59.1% | NCI/ADR-RES ovarian; 10 µM unless noted -26.8%

CC(C)(C)OC(=O)N1CCC2(CC1)Oc1ccccc1[C@H]1CC(c3ccc(Br)cc3)=NN12
inactive: RPMI-8226 leukemia; 10 µM unless noted 56.2% | OVCAR-8 ovarian; 10 µM unless noted 83.3% | OVCAR-5 ovarian; 10 µM unless noted 122% | OVCAR-4 ovarian; 10 µM unless noted 65% | SK-OV-3 ovarian; 10 µM unless noted 79.1% | IGROV1 ovarian; 10 µM unless noted 58.7% | OVCAR-3 ovarian; 10 µM unless noted 77.1% | HS 578T breast; 10 µM unless noted 91.5% | NCI/ADR-RES ovarian; 10 µM unless noted 83.7%

Reference: PubChem BioAssay (NCI)
